Experimental findings from article PMC4336329 (PLoS ONE, 2015) are described below.

Out of some 310,000 compounds screened, about 14,000 (4.5%) showed an effect of 50% or more. The effect is printed as a negative number. The full list was thinned out, with strong results kept by preference.
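Further: peak tail current of the secondary pulse compared with the same well before compound.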

Chain of human ether-à-go-go-related gene (hERG) potassium channel (Q12809 whole entry, looked up): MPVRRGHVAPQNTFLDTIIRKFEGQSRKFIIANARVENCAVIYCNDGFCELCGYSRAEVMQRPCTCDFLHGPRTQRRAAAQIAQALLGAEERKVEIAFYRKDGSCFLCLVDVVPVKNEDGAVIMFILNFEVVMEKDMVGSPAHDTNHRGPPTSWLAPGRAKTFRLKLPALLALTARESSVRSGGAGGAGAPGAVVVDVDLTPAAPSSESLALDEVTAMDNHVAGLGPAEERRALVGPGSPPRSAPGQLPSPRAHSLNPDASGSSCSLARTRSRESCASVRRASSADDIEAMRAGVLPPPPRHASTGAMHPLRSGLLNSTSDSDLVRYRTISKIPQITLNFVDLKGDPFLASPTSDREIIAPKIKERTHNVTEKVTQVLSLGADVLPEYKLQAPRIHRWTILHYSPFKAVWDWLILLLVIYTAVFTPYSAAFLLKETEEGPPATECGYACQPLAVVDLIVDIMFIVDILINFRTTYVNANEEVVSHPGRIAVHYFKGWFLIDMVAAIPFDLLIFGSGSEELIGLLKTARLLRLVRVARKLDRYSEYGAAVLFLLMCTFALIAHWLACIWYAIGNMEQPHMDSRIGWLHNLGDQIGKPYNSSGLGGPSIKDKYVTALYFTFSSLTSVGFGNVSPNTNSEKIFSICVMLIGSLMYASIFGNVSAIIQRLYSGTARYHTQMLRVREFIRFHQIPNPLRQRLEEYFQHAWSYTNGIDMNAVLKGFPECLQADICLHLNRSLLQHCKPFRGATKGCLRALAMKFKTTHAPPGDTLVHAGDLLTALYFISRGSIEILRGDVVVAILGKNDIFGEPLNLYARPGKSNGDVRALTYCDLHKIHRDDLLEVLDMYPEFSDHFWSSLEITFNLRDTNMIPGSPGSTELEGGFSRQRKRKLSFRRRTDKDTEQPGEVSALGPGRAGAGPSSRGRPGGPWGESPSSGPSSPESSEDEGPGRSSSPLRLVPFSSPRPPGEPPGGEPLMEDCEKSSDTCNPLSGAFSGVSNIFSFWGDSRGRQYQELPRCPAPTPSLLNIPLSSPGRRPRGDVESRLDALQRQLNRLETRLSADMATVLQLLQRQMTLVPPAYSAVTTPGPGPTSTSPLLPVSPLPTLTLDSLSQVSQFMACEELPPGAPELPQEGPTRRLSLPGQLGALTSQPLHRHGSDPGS

The assay addresses human ether-à-go-go-related gene (hERG) potassium channel (human, UniProt Q12809). Briefly: primary screen, population patch clamp on CHO cells stably expressing hERG; higher = less effect of the substance.
Consider `CCN(CC)CCOC(=O)C1(c2ccc(OC)c(OC)c2)CCCC1.Cl`, for which the “hERG current change (%, negative = inhibition) at 10uM” value was -16.9%.
The figure for `Cc1cc(-n2c(C)cc(C(=O)COc3ccccc3[N+](=O)[O-])c2C)no1` is -4.91%; for `COC(=O)c1[nH]c2ccc(Cl)cc2c1NC(=O)C1CC1` it is 17.1%; for `CCS(=O)(=O)NCC(c1cccnc1)N1CCN(c2ccccc2F)CC1` (centres unmarked) it is -3.19%.
The figure for `Cc1cccc(C(=O)OCC(=O)c2c(N)n(CC(C)C)c(=O)n(C)c2=O)c1O` is -15.2%; for `COc1cccc(Nc2c([N+](=O)[O-])cncc2[N+](=O)[O-])c1` it is -2.64%; for `CCC(C)[C@H](NC(=O)C1CCN(C(=O)[C@H](Cc2ccccc2)NC(=O)OC(C)(C)C)CC1)C(=O)O` (some centres unmarked) it is -1.42%.
The figure for `CCOc1ccc2[nH]c3c(NCCCOC)ncnc3c2c1` is -10%; for `CCN1C(=O)CSc2ccc(C(=O)NC3CCCCC3)cc21` it is -5.4%; for `Cc1cccc(Nc2ccc(C(=O)N3CCOCC3)cn2)c1` it is 10.7%.
`COC(=O)C1=C(N)Oc2cc(C)n(CCCn3ccnc3)c(=O)c2C1c1cccc(Cl)c1` (centres unmarked): the “hERG current change (%, negative = inhibition) at 10uM” value is listed as -69.7%.
The figure for `COc1cc(C2/C(=C(\O)c3ccc4c(c3)CC(C)O4)C(=O)C(=O)N2c2nnc(C)s2)cc(OC)c1OC` (centres unmarked) is 9.14%; for `CC(C)(C)c1ccc(C(=O)N2CCC(C(=O)NCC3CCCO3)CC2)cc1` (centres unmarked) it is -23.6%.
The figure for `O=C(CO/N=C/c1ccc(OC(F)F)cc1)NC1CCCC1` is -49%; for `O=C(NCCN1CCOCC1)[C@H](Cc1ccccc1)N1C(=O)c2ccccc2C1=O` it is -2.06%; for `Cc1cnc(=O)[nH]c1SCc1cccc([N+](=O)[O-])c1` it is 2.35%.
The value for `COCc1c(C(=O)N2CCN(c3ccc(C(F)(F)F)cn3)CC2)oc2ccccc12` was -23.7%; that for `CCOC(=O)CNC(=O)CSc1ccc(-c2nc3ccccc3[nH]2)cn1` was -6.35%.
With `O=c1[nH]c(SCc2ccccc2)nc2ccsc12`, the “hERG current change (%, negative = inhibition) at 10uM” value was 5.3%.
As for `COc1ccc(OC)c(NC(=O)COC(=O)CN2C(=O)NC3(CCCC3)C2=O)c1`, the “hERG current change (%, negative = inhibition) at 10uM” value is on record as 7.58%.
The figure for `O=C(C1=C[C@@H](C2CC2)C[C@@H](OCCCCO)O1)N1CCN(Cc2ccccc2)CC1` is 0.7%; for `O=C(NC(=O)c1ccccc1)OCC1CCCN2CCCCC12` (centres unmarked) it is -56.7%.
As to `Cc1ccccc1C(=O)Nc1ccccc1NC(=O)c1ccccc1Br`, the “hERG current change (%, negative = inhibition) at 10uM” value stood at 25.4%.
The figure for `O=C1N(Cc2cccnc2)C[C@@H]2C[C@@H](c3cccc(C(F)(F)F)c3)N3CCC[C@@]123` is -10.3%.
With `COc1ccc(NC(=O)CN(C)C(=O)c2cn(-c3ccccc3)nc2-c2cccnc2)cc1`, the “hERG current change (%, negative = inhibition) at 10uM” value is recorded as -24.2%.
The value for `C=CCOc1ccc(Br)cc1CNC(C)(C)C.Cl` was -14.7%.
The figure for `Cc1ccn2c(=O)c(NC(=O)c3cccc4ccccc34)c(C)nc2c1` is -1.31%.
With `OC1CCCN(Cc2cn(Cc3ccccc3)nc2-c2cc3ccccc3o2)C1` (centres unmarked), the “hERG current change (%, negative = inhibition) at 10uM” value is listed as -44.7%.
Regarding `O=C(Cc1ccccc1)N/N=C/c1cc2c(cc1Cl)OCO2`, the “hERG current change (%, negative = inhibition) at 10uM” value is given as 1.85%.
The figure for `CC(C)C(NC(=O)c1ccccc1)C(=O)N1CCN(C/C=C/c2ccccc2)CC1` (centres unmarked) is -41.2%.
The value for `COCC1CCN(C(=O)c2cc(COc3ccc(F)cc3F)on2)C1` (centres unmarked) was -13.2%; that for `Cn1c(=O)c2c(nc(SCCN3CCCCC3)n2C)n(C)c1=O` was 3.49%.
The value for `O=C(CSc1ncnc2c1cnn2-c1ccc(F)cc1)NCC1CCCO1` (centres unmarked) was 13.7%.
In the case of `CCn1cc(C(=O)N2CCN(C(=O)c3ccco3)CC2)c2cc(OC)c(OC)cc2c1=O`, the “hERG current change (%, negative = inhibition) at 10uM” value was found to be 7.72%.
The figure for `O=C(Nc1ccccc1N1CCCCC1)c1ccc(Cl)cc1` is 12.6%; for `COc1ccc2c(c1)c(C(=O)CN1CCN(C)CC1)c(C)n2Cc1ccccc1` it is -35%.
The value for `COc1ccc(N2CCN(C(=O)C3(C)CC3(Cl)Cl)CC2)cc1` (centres unmarked) was 2.66%; that for `[Br-].c1ccc(-c2cn(-c3ccccc3)c3[n+]2CCS3)cc1` was -5.74%; that for `Cc1ccc(C(=O)N2CCC(C)CC2)cc1C` was 8.09%.
The figure for `Cc1cccc(C(=O)N2CCCC(c3nc(-c4ccc(C)o4)no3)C2)c1` (centres unmarked) is -27.7%.
As to `O=C(CCc1nnc2ccc(NCc3ccco3)nn12)N1CCN(c2ccccc2F)CC1`, the “hERG current change (%, negative = inhibition) at 10uM” value is -20.5%.
The value for `CC(C)CN(C)Cc1c(C(=O)N2CCc3ccccc3C2)nc2ccc(Cl)cn12` was -53.2%.
The figure for `CN(CCO)CC(O)CN(c1ccccc1)c1ccccc1.Cl` (centres unmarked) is -52.1%; for `O=C(NCc1cccnc1)c1cc(-c2ccco2)on1` it is 8.02%.
As to `CCn1c(SCC(=O)Nc2ccc(C(=O)OC)cc2)nnc1-c1cccs1`, the “hERG current change (%, negative = inhibition) at 10uM” value is on record as -10.7%.
The figure for `COc1ccc(CN2CCNC(=O)C2CC(=O)NCCN2CCCCC2=O)c(F)c1` (centres unmarked) is 19.1%; for `COc1ccc(CNC(=O)C2CCN(c3nc(OC)nc(OC)n3)CC2)cc1` it is -65.1%; for `CCOC(=O)N1CCN(CC(O)COc2ccccc2[N+](=O)[O-])CC1.Cl` (centres unmarked) it is -0.882%.
The figure for `COc1ccc(CCNC(=O)c2cc3c(=O)n4cccc(C)c4nc3n(Cc3ccco3)c2=N)cc1OC` is -80.9%.
The figure for `CN(C)C(CNC(C(=O)Nc1ccc(F)cc1)c1ccccc1)c1ccccc1` (centres unmarked) is -70.6%.
`COC(=O)c1ccc([C@H](NC(=O)c2ccco2)[C@]2(C)C[C@H]2C2CCCCC2)cc1`: the “hERG current change (%, negative = inhibition) at 10uM” value is 9.14%.
Take `CC1(c2nnc(Cc3ccccc3)o2)CC(c2cccc([N+](=O)[O-])c2)=NO1` (centres unmarked): the “hERG current change (%, negative = inhibition) at 10uM” value is -7.45%.
The figure for `CC(C)c1ccc(/C=C/C(=O)N2CCc3ccccc3C2)cc1` is 3.46%.
As for `COc1ccc(C2SCCN2C(=O)c2ccc([N+](=O)[O-])cc2)cc1` (centres unmarked), the “hERG current change (%, negative = inhibition) at 10uM” value was -70%.
The value for `COc1ccccc1CCC(=O)OCC(=O)c1c(N)n(CC(C)C)c(=O)n(C)c1=O` was -70.3%; that for `CCN(CC)Cc1cc(C(=O)O)c(C)o1` was 19.4%.
